Most compounds without a hit are left out; they make up all but 12% or so of the library.
NS1 function inh = inhibitors of influenza NS1 protein function | Potency, µM (doses to about 46.1 µM), inactives show at the top dose activity, positive = more growth | 270,000 tested, 0.4% active | AID 2326; calls by dose curve; also: actives are rising curves; nearly all actives have a fitted effect of over 50% in size
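S. cerevisiae expressing influenza A NS1, grown in glucose, washed, then diluted 1:100 into pH 6.0 -URA galactose medium with 23 nl compound. Growth recovery read as OD600; NS1-free strain serves as control.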
Pf growth 96h = P. falciparum growth inhibition at 96 hour, primary screen for plastid delayed-death inhibitors; P. falciparum luciferase reporter growth, 96 h; Potency, µM (series often up to 28.7 µM), for the others: at the top dose activity change, negative = inhibition, hits mostly inhibitors; 320,000 tested, 6.9% active; AID 504834; also: % is scaled to controls: 0 for no effect and ±100 for the full control effect
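P. falciparum expressing integrated firefly luciferase, in erythrocytes at 2% hematocrit, 0.05% parasitemia, incubated with compounds 96 h at 37 C, 5% CO2. Growth inhibition read as loss of luminescence; two-generation exposure targets delayed-death apicoplast inhibitors.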
SARS PLP yeast = blocks SARS-CoV papain-like protease in a yeast assay; S. cerevisiae expressing SARS-CoV PLpro, growth rescue; 330,000 tested, 0.19% active; Potency, µM (top dose mostly 32.9 µM), without a hit: top-dose activity, positive = growth rescue, usual class: activators; calls by dose curve; also: 0% is about no effect; nearly all actives have a fitted effect of over 55% in size
Pf growth 48h = inhibits P. falciparum growth in the first generation, 48 h | P. falciparum luciferase growth in erythrocytes, 48 h | Potency, µM (doses to about 28.7 µM), for the others: at the highest dose activity change, negative = inhibition, actives largely listed as inhibitors | 310,000 tested, 5.9% active; also: % is scaled to controls: 0 for no effect and ±100 for the full control effect
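Read-out is firefly luciferase luminescence from an integrated reporter in P. falciparum, so falling signal marks reduced parasite growth. Infected erythrocytes were at 2% hematocrit and 0.1% parasitemia (final) in Albumax-supplemented RPMI 1640.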
HCV inhibitor = HCV inhibition; Huh7.5.1 HCVcc-Cre infection, luciferase reporter, 44 h; Potency, µM (titrated, usually from 41.8 µM), for inactives: at the highest dose activity change, negative = inhibition, usual class: inhibitors; 340,000 tested, 3.4% active; AID 651820; also: % is scaled to controls: 0 for no effect and ±100 for the full control effect
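Reporter virus HCVcc-Cre (~0.5 moi) infects cells exposed to compound; seeding density 1,000 cells/well with 4 h settling beforehand. Luminescence, 15 sec read, taken 44 h post-infection following a 15 min RT substrate incubation.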
AMA1-RON2 inh = AMA1-RON2 (P. falciparum) interaction inhibition. Potency, µM (highest dose often 58.2 µM), for inactives: at the highest dose activity change, negative = inhibition, usual class: inhibitors. 360,000 tested, 0.2% active. AlphaScreen AMA1-biotinylated RON2 peptide binding. AID 720542;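 also: 0% = vehicle wells and -100% = peptide control; nearly all actives have a fitted effect of over 45% in size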
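AMA1 (3D7) with his tag at 25 nM final met compounds first, then biotinylated RON2 peptide at 25 nM; detection used donor plus acceptor beads, 10 µg/mL apiece, read by AlphaScreen after 30 min at room temperature.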
Numbers without * were called inactive; u = inconclusive; x = not tested or not shown; ! = a repeat was not active; [ ] = dose if it differs, or a comment. Unless noted, calls follow the shape of the dose curve; as a rule, active = well fitted curve in the direction sought with a large enough effect; inconclusive = small, poorly fitted or top-dose-only effect, or another doubt; inactive = no such curve, though single readings can be large; an effect the other way counts as inactive or inconclusive. Potency is read from the fitted curve at half-maximal effect.

SMILES	NS1 function inh	Pf growth 96h	SARS PLP yeast	Pf growth 48h	HCV inhibitor	AMA1-RON2 inh
Cc1ccc(CN2CCC(C)(Oc3ccc(Cl)cc3)C2)cc1 (stereo unspecified)	x	x	x	x	x	-16.2%
Cc1ccc(NC(=O)CN(C)C(=O)c2cccc(S(=O)(=O)NCc3ccco3)c2)cc1	x	9.28µM*	0.2%	-6.1%	-6.4%	-3.1%
Cc1c(NS(=O)(=O)c2cc(C(=O)NCc3cccnc3)cc(Cl)c2Cl)c(=O)n(-c2ccccc2)n1C	x	u	-4.2%	11.7µM*	-8.0%	3.5%
COCC1CCN(C(=O)CC2C(=O)NCCN2Cc2cccc(Oc3ccccc3)c2)CC1 (stereo unspecified)	7.3%	0.4%	-1.0%	14.7µM*	10.8%	1.7%
CCCCCn1c(Sc2ccccc2)nc2c1c(=O)[nH]c(=O)n2C	-12.9%	0.5%	0.7%	-5.9%	-6.1%	4.8%
CN(CC(=O)Nc1ccccc1C(F)(F)F)C(=O)COc1ncnc2ccccc12	x	17.1%	0.6%	-6.4%	7.2%	-8.3%
CCOC(=O)[C@@H]1[C@H]2COc3ccc(Br)cc3[C@H]2N2C(=O)N(c3ccc(C)cc3)C(=O)[C@]12C	23.4%	11.7µM*	-1.4%	u	3.9%	-2.3%
Cc1ccc(C)c(OCc2cc(C(=O)N(C)Cc3nccs3)no2)c1	-15.7%	u	-9.7%	-4.4%	-0.8%	1.5%
CN1CCN(S(=O)(=O)c2ccc(NC(=O)Nc3cccc(Cl)c3)cc2)CC1	-17.0%	1.8%	3.5%	2.94µM*	7.94µM*!	-13.0%
CCN1CCc2c(sc(NC(=O)c3ccc(S(=O)(=O)N4CCCC4)cc3)c2C(=O)NC)C1	18.7%	14.7µM*	-6.0%	10.4µM*	-14.3%	-14.7%
CCOc1ccc(NC(=S)NC(=O)C2CCCC2)cc1	-4.3%	u	22.3%	-23.7%	-13.8%	24.8%
FC(F)Oc1ccc(NC(=S)Nn2cnnc2)cc1	x	0.0%	4.0%	-17.4%	5.01µM*	14.3%
CCOC(=O)c1c(C)n(C)c2ccc(OC)c(NC(=O)CN3CCN(C(=O)c4ccco4)CC3)c12	-11.3%	u	1.2%	5.22µM*	7.3%	3.1%
COc1cc(SC)ccc1C(=O)N1CC(C)OC(C)C1 (stereo unspecified)	-3.4%	-3.4%	-0.2%	1.65µM*	3.8%	2.8%
CC(Sc1cccc[n+]1[O-])C(=O)Nc1ccc(Oc2ccccc2)cc1 (stereo unspecified)	-2.3%	u	-0.6%	9.6%	-19.2%	9.2%
[Cl-].[Cl-].[Hg+2]	x	2.39µM*	x	2.13µM*	x	x
CC(CCc1ccccc1)NC(=O)c1ccccc1Cl (stereo unspecified)	-3.9%	9.28µM*	3.6%	u	14.5%	-0.5%
CN1/C(=C\C(=O)c2ccco2)C(C)(C)c2ccccc21	-253.3%	267.1%	-31.7%	1.65µM*	11.2µM*	-0.5%
CC(C)(C)C(=O)Nc1ccc(C(=O)COC(=O)c2ccccn2)cc1	x	x	0.6%	x	11.8%	39.5%
O=C(Nc1nc2ccccc2n1CCN1CCCCC1)c1ccco1	1.0%	u	-2.1%	3.4%	-8.7%	-7.2%
COc1ccc(C2C(C(C)=O)=C(C)N=c3s/c(=C\c4cc(C)n(C)c4C)c(=O)n32)c(OC)c1 (stereo unspecified)	u	8.28µM*	1.8%	9.28µM*	-15.9%	-26.2%
Cc1nc(N2CCN(Cc3ccc4c(c3)OCO4)CC2)c2cc(-c3ccccc3)sc2n1	x	u	-5.4%	11.7µM*	u	u
Clc1ccccc1CN1CCC(Cc2ccccc2)CC1	-0.6%	11.7%	-15.0%	8.1%	-5.1%	u
CCC(C)(C)NC(=S)Nc1ccccc1C	x	u	8.6%	10.4µM*	3.3%	-5.5%
C=CCc1cc(Cl)ccc1OCCOCCNC(C)CC (stereo unspecified)	-1.2%	u	-0.3%	u	u	3.5%
SMILES	NS1 function inh	Pf growth 96h	SARS PLP yeast	Pf growth 48h	HCV inhibitor	AMA1-RON2 inh
O=S(=O)(Nc1ccccc1)c1cccc2nsnc12	0.0%	8.28µM*	u	5.4%	-4.8%	-0.1%
CCOC(=O)[C@@H]1[C@H]2COc3ccc(Br)cc3[C@@H]2N2C(=O)N(c3ccc(C)cc3)C(=O)[C@]12C	27.0%	13.1µM*	-0.1%	u	-0.2%	-6.0%
CCOc1ccc(CCNC(=O)CSc2cc(=O)n(C)c3cc(Cl)ccc23)cc1OCC	-6.6%	u	-12.4%	18.4%	6.1%	-18.8%
Cc1cccc(C)c1NC(=S)NCc1ccncc1	7.3%	-3.6%	0.3%	u	9.2%	32.0%
O=C(C1CCN(c2nc(-c3ccccc3)nc3c2CCC3)CC1)N1CCC(O)CC1	-11.5%	u	x	3.7µM*	-14.3%	-15.3%
O=C(Nc1nc2c(Br)cc(Br)cc2c(=O)s1)C1CCC1	2.2%	25.0%	2.3%	2.33µM*	13.3%	26.3%
O=C(Nc1ccc(S(=O)(=O)N2CCCC2)cc1)C1CCN(S(=O)(=O)c2ccc(F)cc2)CC1	x	u	-1.0%	13.1µM*	u	0.5%
CCNC(=S)NNC(=O)Cn1c(=O)c2c(ncn2CCOC)n(Cc2ccccc2)c1=O	15.9%	u	-1.3%	-13.8%	7.3%	64.2%
COc1cccc(/C=C/C(=O)OCC(=O)Nc2ccc(Cl)c(S(=O)(=O)N(C)C)c2)c1OC	x	u	-1.4%	-15.9%	6.6%	-10.0%
CCOC(=O)CSc1nnc(Cc2ccccc2)n1Cc1ccco1	-71.3%	u	-2.0%	-6.3%	13.2%	2.5%
COc1cc2c(cc1OC)C1O[C@](CCCCN3C(=O)c4ccccc4C3=O)(C2)Oc2c1c(=O)oc1ccccc21	21.2%	u	-0.5%[6.58 µM]	u	x	x
Cc1sc(C(=O)Nc2ccc3ccccc3c2)cc1CC(=O)O	x	-16.8%	-1.1%	53.4%	3.9%	2.0%
Cc1ccc(S(=O)(=O)N2CCCC(C(=O)NCc3ccco3)C2)cc1Cl (stereo unspecified)	8.5%	13.1µM*	4.4%	u	-7.9%	5.1%
CCCc1cc(=O)oc2cc(OCC(=O)N3CCN(C(=O)C4COc5ccccc5O4)CC3)ccc12 (stereo unspecified)	1.2%	11.7µM*	-4.2%	u	u	-7.8%
COc1ccc2[nH]c(=O)c(CN(C(=O)C3CCCO3)c3cccc(C)c3)cc2c1 (stereo unspecified)	-32.0%	8.28µM*	1.0%	10.9%	11.9%	x
O=C(Nc1ccc(N2CCOCC2)cc1)c1cccc(S(=O)(=O)N2CCCCC2)c1	0.2%	x	9.5%	-29.8%	10µM*!	1.5%
